# Measurements as given in PubChem BioAssay AID434970 (Sanford-Burnham Center for Chemical Genomics, 2010).
# About 310 (2.8%) of roughly 11,000 compounds were called active. No stated cut-off is given here; in the data, active means activity change below about -85%; inactive means the rest. What follows is part of a selection rich in actives, with near analogues and random picks from the rest.
# Tested on: intestinal alkaline phosphatase [Mus musculus]
# Assay: activators of mouse IAP, confirmation, biochemical, luminescence, single concentration (AID 434970)
# Conditions: purified mouse IAP, CDP-Star luminescence, 30 min, at 10 µM; activation factor: measured here: IAP activation factor, stronger effect = higher value; activity change, negative = activation: stronger effect = lower value
SMILES,activation factor,"activity change, negative = activation"
O=C(O)CS(=O)(=O)c1ccc(Oc2ccc(S(=O)(=O)CC(=O)O)cc2)cc1,1.1,-10.4% (inactive)
CCOC(=O)c1ccc(NC(=O)c2ccc3c(c2)OCO3)cc1,0.959,4.1% (inactive)
CCCc1cc(=O)[nH]c(SCC(=O)N(C)CC(=O)Nc2ccccc2CC)n1,0.825,17.6% (inactive)
O=C(CCS(=O)(=O)c1cccc2nonc12)NC1CCCCCC1,1.11,-10.6% (inactive)
CC(C)OC(=O)NCCOC(=O)Nc1cccc(Cl)c1,2.12,-112% (active)
Cn1nc(C(=O)Nc2cccc(C(F)(F)F)c2)ccc1=O,1.13,-12.9% (inactive)
C#CCOCCOCCOCCNc1nc(N2CCN(C(=O)CCCCCCCCCCNC(=O)[C@@H](CCSC)n3cc(CCO)nn3)CC2)nc(N2CCN(C(=O)CCCCCCCCCCNC(=O)[C@H]([C@@H](C)CC)n3cc(CCCCN=C(N)N)nn3)CC2)n1,22.1,-2110% (active)
Cc1ccc(S(=O)(=O)Nc2ccc(O)c(Sc3ncn[nH]3)c2)cc1,0.349,65.1% (inactive)
CC(C)(C)c1ccc(OC(=O)c2cccnc2)cc1,1.01,-0.6% (inactive)
COc1ccc(NC(=O)CCS(=O)(=O)c2cccc3nonc23)c(OC)c1,0.945,5.5% (inactive)
COc1ccc(Cl)cc1NC(=O)CN1CCC(n2nnc3ccccc32)CC1,0.96,4.05% (inactive)
C=CCc1cc(Cl)ccc1OC(=O)Nc1cccc(Cl)c1,2.05,-105% (active)
COC(=O)c1ccccc1NC(=O)CCS(=O)(=O)c1ccc(Br)s1,1.05,-5% (inactive)
COc1ccc(NC(=O)NC23CC4(C)CC(C)(CC(C)(C4)C2)C3)cc1,2.08,-108% (active)
C=CCn1c(=O)c2ccccc2n2c(Sc3nnnn3-c3ccccc3)nnc12,1,-0.35% (inactive)
O=C(Nc1cccc(Cl)c1)N1CCCC1,1.09,-8.6% (inactive)
N#Cc1ccc(N2CCN(c3ccc(F)cc3)CC2)cc1,0.995,0.5% (inactive)
OC[C@@H]1[C@@H](c2ccc(F)cc2)C(c2ccccc2)=NN1c1ccccc1,1.73,-72.9% (inactive)
CC(=O)Nc1ccc(-n2cnnn2)cc1,1.04,-3.5% (inactive)
C=CCNC(=O)/C(=C/c1ccco1)NC(=O)c1ccc(Br)o1,0.906,9.4% (inactive)

SMILES,activation factor,"activity change, negative = activation"
COc1cc(NC(=O)C(Cc2ccccc2)n2cccc2)cc(OC)c1 (stereo unspecified),1.12,-12.3% (inactive)
COc1ccccc1-c1nnc(SCCN2CCOCC2)n1-c1ccc(C)cc1,0.947,5.3% (inactive)
CC1(C)N=C(SCC(=O)Nc2ccccc2)C(c2ccc(Cl)cc2)=N1,0.943,5.75% (inactive)
COc1ccc(Cl)cc1NC(=O)C1CCCO1 (stereo unspecified),0.924,7.6% (inactive)
CCn1nc(C(=O)Nc2cccc(C(F)(F)F)c2)c(Cl)c1Cl,0.952,4.85% (inactive)
CCn1c2ccccc2c2cc(NC(=O)C3CCN(S(=O)(=O)c4cccs4)CC3)ccc21,1.53,-52.7% (inactive)
Cc1ccc(S(=O)(=O)NNC(=O)C2CCN(Cc3ccccc3)CC2)cc1,0.94,6% (inactive)
C#CCOCCOCCOCCNc1nc(N2CCN(C(=O)CCCCCCCCCCNC(=O)[C@@H](CCC(=O)O)n3cc(CCCCCN)nn3)CC2)nc(N2CCN(C(=O)CCCCCCCCCCNC(=O)[C@H]([C@@H](C)CC)n3cc(CCCCCN)nn3)CC2)n1,2.75,-176% (active)
O=C(Nc1cccc(Cl)c1)Nc1nc(-c2ccccc2)cs1,2.16,-116% (active)
CCCCOc1ccc(-c2nnc(-c3ccncc3)o2)cc1,0.94,6.05% (inactive)
COc1ccc(NC(=S)Nc2cccc(S(=O)(=O)N3CCCCC3)c2)cc1,1.01,-1.4% (inactive)
COc1ccccc1[C@H]1C(c2ccc(F)cc2)=NN(c2ccccc2)[C@@H]1CO,1.49,-48.9% (inactive)
CCOc1ccc(C(=S)N2CCCC2)cc1,0.949,5.1% (inactive)
CC(C)C(OC(=O)c1ccco1)C(=O)NC1CCCCC1 (stereo unspecified),0.964,3.65% (inactive)
NCCCCCc1nnc(SCC(=O)c2ccc(Cl)cc2)o1,1.08,-7.9% (inactive)
Cc1cc(NC(=O)CCC(=O)N(Cc2ccco2)C(C)(C)C(=O)NC2CCCCC2)no1,1.05,-5.25% (inactive)
CC(C)Cc1ccc(CN2CCC(n3nccc3NC(=O)C3CCCC3)CC2)cc1,1.98,-98.2% (active)
CC1CCN(C(c2cccs2)c2nnnn2Cc2ccccc2)CC1 (stereo unspecified),0.984,1.65% (inactive)
CC(C)c1ccc(NC(=S)NCc2ccc3c(c2)OCO3)cc1,1.36,-36.3% (inactive)
O=C(CN1CCCCCC1)Nc1ccccc1F,0.954,4.6% (inactive)

SMILES,activation factor,"activity change, negative = activation"
O=C(NCC1CCN(Cc2ccccc2Cl)CC1)Nc1cccc(Cl)c1,1.77,-77.5% (inactive)
Cc1ccc2[nH]c3c(N4CCN(Cc5ccccc5)CC4)ncnc3c2c1,1.25,-24.6% (inactive)
Cc1c(CN2CCC(C(=O)Nc3cccc(-c4cccc(Cl)c4)c3)CC2)cnn1C,4.12,-312% (active)
CC(C)(C)OC(=O)CC[C@@H](C(=O)NCCCCCCCCCCC(=O)N1CCN(C(=O)OC(C)(C)C)CC1)n1cc(CCCCCNC(=O)OC(C)(C)C)nn1,1.51,-51% (inactive)
C=CCn1cc(CN2CCC(C(=O)Nc3cccc(-c4cccc(Cl)c4)c3)CC2)c(C)n1,3.74,-274% (active)
CCOC(=O)c1cnn(-c2ccc(Cl)cc2)c1C1CCN(C(=O)OC(C)(C)C)CC1,1.12,-12.1% (inactive)
CCOC(=O)CC1(c2ccccc2)CCOC(C)(C)C1 (stereo unspecified),0.94,6.05% (inactive)
Cc1cccc(NC(=O)NC2CCCCCCC2)c1,2.45,-145% (active)
Cc1ccc(NC(=O)CN(C)C(=O)CCCN2C(=O)c3ccccc3C2=O)cc1,1.04,-3.95% (inactive)
COc1ccc(CNC(=O)C[C@H]2C[C@H](C(=O)N3CCOCC3)[C@@]3(C)c4[nH]c5cc(CCC(=O)N(C)C)ccc5c4CCN3C2=O)cc1OC,1.08,-8.2% (inactive)
O=C(Nc1c(-c2ccccc2)nc2sccn12)c1ccccc1,0.907,9.25% (inactive)
O=C(Nc1ccc(Cl)c(C(F)(F)F)c1)NC1CC2CCCC(C1)N2Cc1ccccc1 (stereo unspecified),7.69,-669% (active)
O=C1CN=C(Nc2ccccc2Cl)N1Cc1ccc2c(c1)OCO2,1.07,-7.1% (inactive)
CCn1nc(C)c(CN2CCC(C(=O)Nc3cccc(-c4cccc(F)c4)c3)CC2)c1C,3.08,-208% (active)
CCOC(=O)c1c(C)[nH]c(C)c1C(=O)CSc1nnc(-c2ccco2)n1Cc1ccccc1,1.03,-3.25% (inactive)
O=C(Nc1ccc(Cl)cc1)Nc1ccc(Cl)c(Cl)c1,2.27,-127% (active)
O=c1oc2cc(OCc3ccc([N+](=O)[O-])cc3)ccc2c2c1CCCC2,0.909,9.15% (inactive)
CC1=C(C(N)=O)C(c2cccnc2)n2nc(-c3cccc(Cl)c3)nc2N1 (stereo unspecified),0.96,4% (inactive)
